High-throughput results: PubChem BioAssay, National Center for Advancing Translational Sciences (NCATS)
FMDV inh – blocks foot and mouth disease virus. FMDV antiviral cell-based qHTS. actives 1.2% (n = 410,000). AID 1159524. Potency, µM (series often up to 57.9 µM), actives largely listed as inhibitors; calls by dose curve; tested in HEK293T cells; also: read-out not given here; nearly all actives have a fitted effect of over 45% in size
HCV inhibitor – inhibitors of hepatitis C virus infection | Huh7.5.1 HCVcc-Cre infection, luciferase reporter, 44 h | Potency, µM (highest dose often 41.8 µM), actives largely listed as inhibitors | actives 3.4% (n = 340,000); active = well fitted inhibition curve with a large enough effect; inconclusive = small, poorly fitted or top-dose-only effect, or another doubt; inactive = no such curve, though single readings can be large or run the other way
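Compounds are dispensed onto cells plated 4 h earlier at 1,000 per well, with HCVcc-Cre virus (about 0.5 moi) added next. Following 44 h of culture, luminescent signal is measured for 15 sec after 15 min with substrate at room temperature.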
LASV entry inh – Lassa virus entry inhibition; Lassa virus pseudotype entry inhibition, cell reporter; Potency, µM (doses to about 37.9 µM), actives largely listed as inhibitors; actives 1.2% (n = 300,000); AID 540256; calls by dose curve; tested in HEK293 cells; also: nearly all actives have a fitted effect of over 50% in size
HCMV inh – human cytomegalovirus inhibition | HFF cells, HCMV-luciferase reporter, 72 h; active compounds read low | activity change, negative = inhibition, % at 57.5 µM | actives 4.5% (n = 410,000) | AID 1259415; in the data active = activity change below about -60%; inconclusive = no clear call, values can overlap the other calls; inactive = above about -39%
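Human foreskin fibroblasts infected with luciferase-reporter HCMV at MOI 1 PFU/cell, compounds at two doses. Luciferase measured 72 h post infection; normalized to buffer-only basal and Salinomycin (10uM) controls.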
MARV entry inh – Marburg virus entry inhibition; Marburg virus pseudotyped entry inhibition, cell reporter; actives 1.8% (n = 300,000); Potency, µM (doses to about 37.8 µM), most hits filed as inhibitors; AID 540276; calls by dose curve; tested in HEK293 cells
Large screens that a line does not name were inactive; ! = repeats disagree. In the library only some 7.9% were active in any assay of this set; here they are far more common.

COc1ccc([C@H]2C[C@H](O)[C@@H](n3cc(-c4ccc(F)cc4)nn3)CN2C(=O)c2cccs2)cc1	none (no result: HCV inhibitor, MARV entry inh)
CCS(=O)(=O)c1ccc2oc(SCC(=O)NCCc3ccc(F)cc3)nc2c1	FMDV inh inconclusive, HCMV inh inconclusive
CCOC(=O)N1CCN(Cc2ccc3c(c2)CN(C(=O)c2ccc4ncccc4c2)CCO3)CC1	FMDV inh 28.2µM (no result: HCV inhibitor, LASV entry inh, HCMV inh, MARV entry inh)
Cc1ccc(N(C)C(=O)Cn2nc(Cc3ccncc3)c3ccccc3c2=O)cc1C	HCMV inh inconclusive (no result: HCV inhibitor)
O=S(=O)(c1ccc(-c2csc(Nc3ccc(Br)cc3)n2)cc1)N1CCCC1	FMDV inh inconclusive, HCV inhibitor inconclusive, HCMV inh -72.6
Cc1nc2sc(C(c3cccs3)N3CCN(c4cccc(Cl)c4)CC3)c(O)n2n1 (centres undefined)	HCMV inh -62 (no result: LASV entry inh, MARV entry inh)
CCCCCCN1C[C@@H](n2cc(COC(=O)c3ccccc3)nn2)[C@H](O)C[C@@H]1c1ccc(Cl)cc1	HCMV inh -101.2 (no result: HCV inhibitor, LASV entry inh, MARV entry inh)
O=C(CCN1N=C(c2ccccc2)CCC1=O)NC1CCCCC1	HCMV inh -77 (no result: HCV inhibitor, LASV entry inh, MARV entry inh)
Cc1ccc(C(=O)OCC(=O)NC2CCCC2)cc1	none (no result: LASV entry inh, MARV entry inh)
Cc1nc2c(c(=O)c3ccccc3n2C)c(=O)n1C1CCCC1	none (no result: FMDV inh, HCV inhibitor, LASV entry inh, MARV entry inh)
Cc1cc(C)cc(-n2c(SCC(=O)N3CCOCC3)nc3c([nH]c4ccccc43)c2=O)c1	FMDV inh inconclusive, LASV entry inh inconclusive (no result: HCV inhibitor, MARV entry inh)
O=C(Nc1nc2ccccc2s1)c1ccc(OCC2CCCO2)cc1 (centres undefined)	HCV inhibitor 7.9µM, LASV entry inh 10µM, HCMV inh -88, MARV entry inh inconclusive
COc1ccc(S(=O)(=O)c2c(C(=O)c3ccc(C)c(C)c3)cnc3ccc(F)cc23)cc1	FMDV inh inconclusive, MARV entry inh inconclusive (no result: HCV inhibitor, LASV entry inh)
c1ccc2c(c1)nc(-c1ccncc1)n2CCNc1nc(CN2CCCCC2)cs1	none (no result: LASV entry inh, MARV entry inh)
CCC(c1nnnn1CS(=O)(=O)c1ccc(C)cc1)N1CCN(c2nc3ccccc3s2)CC1 (centres undefined)	HCV inhibitor inconclusive, LASV entry inh inconclusive, HCMV inh -64, MARV entry inh 8.2µM (no result: FMDV inh)
CC1CCCC(C)N1C(=O)COC(=O)CNC(=O)c1ccccc1F (centres undefined)	HCMV inh inconclusive (no result: LASV entry inh, MARV entry inh)
COc1ccccc1NC(c1cccnc1)c1ccc2cccnc2c1O (centres undefined)	HCV inhibitor inconclusive, LASV entry inh inconclusive, MARV entry inh inconclusive
Cn1nnnc1Sc1ncnc2scc(-c3ccccc3)c12	FMDV inh 22µM, LASV entry inh inconclusive, HCMV inh -67, MARV entry inh 7.1µM
COc1cc(C(C)=O)ccc1OCC(=O)Nc1ccccc1N1CCCCC1	FMDV inh inconclusive, HCV inhibitor inconclusive, LASV entry inh inconclusive, MARV entry inh inconclusive
COc1ccc(-c2cn3c(n2)sc2cc(C(=O)NCc4ccccc4)ccc23)cc1	none (no result: HCV inhibitor, HCMV inh, MARV entry inh)
COc1ccc(/C=N/NC(=O)c2[nH]c3ccc(C)cc3c2-c2ccccc2)c(C(=O)O)c1OC	none
CC(C)N1CCC1(C)C(=O)Nc1ccccc1OC(F)F (centres undefined)	FMDV inh inconclusive (no result: HCV inhibitor, LASV entry inh, MARV entry inh)
CS(=O)(=O)Nc1ccc([N+](=O)[O-])cc1Oc1ccccc1	FMDV inh inconclusive, LASV entry inh 0.0164µM!, MARV entry inh inconclusive
COc1cc(C(=O)NCC(c2cccs2)N2CCOCC2)cc(Br)c1OCc1ccccc1 (centres undefined)	HCV inhibitor 10µM (no result: LASV entry inh, MARV entry inh)
CCOC(=O)C1CCN(C(=O)c2cccc(N3C(=O)NC4CC3(C)Oc3ccc(C)cc34)c2)CC1 (centres undefined)	none
CCNC(=O)CN(c1ccc(C)cc1)S(=O)(=O)c1ccccc1	HCMV inh -82.8
CC(C)=CCC/C(C)=C/CO/N=C1/C[C@@H](O)[C@@H](O)[C@@H]2[C@@H]3C(=O)N(C[C@@H]4CCCO4)C(=O)[C@H]3CC[C@H]12	none (no result: FMDV inh, HCV inhibitor, LASV entry inh, HCMV inh)
COc1ccc(C(=O)Nc2ccc(Nc3ccccc3)cc2)cc1Br	FMDV inh inconclusive, HCV inhibitor 8.91µM
CCCCC[C@H](C)N1C[C@@H](COCc2ccccc2)Oc2cc(N3CC[C@H](N(C)C)C3)ccc2S1(=O)=O	HCMV inh inconclusive (no result: HCV inhibitor, LASV entry inh, MARV entry inh)
CCOC(=O)N1CCC(NC(=O)c2ccc3c(c2)N(Cc2ccc(F)cc2)CCS3)CC1	FMDV inh inconclusive, HCV inhibitor 17.8µM (no result: LASV entry inh)
Cc1ccnc(NC(c2ccccc2)c2ccc3cccnc3c2O)c1 (centres undefined)	HCV inhibitor 12.6µM, LASV entry inh inconclusive, HCMV inh -77.7, MARV entry inh inconclusive
COc1ccc(-c2cc(C(F)(F)F)n3nc(C(=O)N4CCCCC4)cc3n2)cc1	HCV inhibitor 11µM, HCMV inh inconclusive, MARV entry inh inconclusive (no result: FMDV inh)
COc1ccccc1-n1cnnc1SCC(=O)Nc1cc(C(C)(C)C)nn1-c1ccccc1	HCV inhibitor inconclusive, HCMV inh inconclusive
C#CCCC[C@@H]1OC(=O)CNC(=O)C([C@@H](C)CC)NC(=O)[C@@H]2CCCN2C(=O)C([C@@H](C)CC)OC(=O)[C@H](Cc2ccccc2)N(C)C(=O)[C@H](C(C)C)NC(=O)C1(C)C (some centres undefined)	HCMV inh inconclusive (no result: HCV inhibitor, LASV entry inh, MARV entry inh)
CCN(CC)CC(=O)Nc1ccc2c(c1)Nc1ccccc1CC2	HCV inhibitor 13µM, MARV entry inh inconclusive
CC(C)C(NS(C)(=O)=O)c1nnc2n1CCN(Cc1ccc(C#CC(C)(C)O)cc1)CC2 (centres undefined)	none (no result: HCV inhibitor, LASV entry inh, HCMV inh, MARV entry inh)
CC(OC(=O)c1ccc2ncsc2c1)C(=O)Nc1cccc(Cl)c1 (centres undefined)	FMDV inh inconclusive, HCV inhibitor inconclusive (no result: LASV entry inh, MARV entry inh)
S=C1SCN(Cc2ccccn2)CN1Cc1ccco1	HCMV inh inconclusive, MARV entry inh 9.2µM (no result: HCV inhibitor)
COc1cc(OC)cc(-c2cc3nc(C)c(CCC(=O)Nc4ccc(F)c(Cl)c4)c(C)n3n2)c1	FMDV inh 32µM, HCMV inh -62, MARV entry inh inconclusive (no result: HCV inhibitor)
Nc1cc(C(F)(F)F)cc([N+](=O)[O-])c1N	HCV inhibitor inconclusive (no result: LASV entry inh, MARV entry inh)
COc1cccc(/C=C/C(=O)c2ccc3c(c2)OCCO3)c1OC	LASV entry inh inconclusive, HCMV inh -95.7, MARV entry inh inconclusive
CCC(=O)Nc1nc2ccccc2n1Cc1ccc(Cl)cc1	FMDV inh inconclusive, HCV inhibitor inconclusive, LASV entry inh inconclusive, HCMV inh -76.2, MARV entry inh 11.6µM
O=C(O)C1C2C=CC(C2)C1C(=O)NCc1ccc(Cl)cc1Cl (centres undefined)	none
COc1cc2c(cc1NC(=O)CN(C)Cc1cccc(OC)c1OC)oc1ccccc12	HCV inhibitor 3.5µM, MARV entry inh inconclusive
COc1ccc(OC)c(COC(=O)c2cc([N+](=O)[O-])ccc2N2CCOCC2)c1	HCV inhibitor 8.9µM (no result: LASV entry inh, MARV entry inh)
c1ncc(-c2ccoc2)c(NC2CC2)n1	none (no result: HCV inhibitor, LASV entry inh, HCMV inh, MARV entry inh)
O=C(Nc1ccc(S(=O)(=O)NCC2CCCO2)cc1)c1ccc(Cl)cc1[N+](=O)[O-] (centres undefined)	HCV inhibitor 25.1µM, MARV entry inh inconclusive
OCC1(CCOc2ccccc2)CCN(Cc2ccccc2OC(F)F)CC1	MARV entry inh inconclusive
Clc1cccc(Nc2nc(-c3ccncc3)cs2)c1	HCV inhibitor 10µM, LASV entry inh inconclusive, MARV entry inh inconclusive
COc1ccc(-n2ccnc2SCC(=O)Nc2ccccc2)cc1	FMDV inh inconclusive
Cc1ccc(C(NC(=O)N2CCOCC2)C(Cl)Cl)cc1F (centres undefined)	none
